# Compound activity (PubChem)
# Only a selection was taken, and hits are over-represented in it overall.
# Giardia FBPA inh = qHTS Assay for Inhibitors of Fructose-1,6-bisphosphate Aldolase from Giardia Lamblia; A8B2U2; purified Giardia FBPA; Potency, µM (series often up to 59.6 µM), for inactives: at the highest dose activity, negative = inhibition, usual class: inhibitors; 290,000 tested, 0.71% active; AID 2451, 2010; further: potency means the concentration at half of the fitted maximal effect; on the % scale 0 is the no-effect control and ±100 the full control effect; nearly all actives have a fitted effect of over 55% in size
# Target sequence (A8B2U2 whole entry, looked up): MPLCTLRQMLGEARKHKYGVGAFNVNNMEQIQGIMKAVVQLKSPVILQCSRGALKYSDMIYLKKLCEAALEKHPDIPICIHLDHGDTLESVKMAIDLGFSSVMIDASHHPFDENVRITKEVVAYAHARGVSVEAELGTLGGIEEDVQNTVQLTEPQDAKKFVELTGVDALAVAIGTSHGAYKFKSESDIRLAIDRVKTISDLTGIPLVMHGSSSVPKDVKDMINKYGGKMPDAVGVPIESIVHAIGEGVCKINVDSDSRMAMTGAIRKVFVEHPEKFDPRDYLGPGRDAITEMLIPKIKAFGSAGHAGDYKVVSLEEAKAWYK
#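 Giardia FBPA (40 nM reagent) was preincubated 10 min at RT with compound (up to 57.5 uM final), then substrate plus GAPDH/TPI/NAD/arsenate coupling system with diaphorase/resazurin was added; resorufin fluorescence (525/598 nm) was read after 20 min.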
# Shiga inhibitor = A qHTS for Small Molecule Inhibitors of Shiga Toxin; 290,000 tested, 9.2% active; Vero cells, Shiga toxin protein synthesis inhibition reporter; inhibition, % at 38.7 µM; in the data active means inhibition mostly above about 28%, no sharp cut-off; inactive means mostly below about 43%; further: 0% is about no effect
# CHX counter = Cycloheximide Counterscreen for Small Molecule Inhibitors of Shiga Toxin. cell reporter, cycloheximide protein synthesis inhibition counterscreen. max response, %. 300,000 tested, 12% active. AID 2314, 2010; in the data active means max response mostly above about 13%, no sharp cut-off; inactive means mostly below about 14%; further: read at 38.3 µM for the half of the compounds with a filed dose; 0% is about no effect
# RE007 growth inh = qHTS Assay for Inhibitors of the HIV-1 protein Vpr; S. pombe RE007 Vpr strain, BacTiter-Glo ATP luminescence, 24 h; 360,000 tested, 0.21% active; Potency, µM (series often up to 92.2 µM), for inactives: top-dose activity change, negative = less growth, most hits filed as inhibitors; active means well fitted falling curve with a large enough effect; inconclusive means small, poorly fitted or top-dose-only effect; inactive means no such curve, though single readings can be large or run the other way; further: potency means the concentration at half of the fitted maximal effect; on the % scale 0 is the no-effect control and ±100 the full control effect; nearly all actives have a fitted effect of over 50% in size
#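 Fission yeast strain RE007, carrying one chromosomally integrated HIV-1 vpr copy, was seeded at OD 0.01 in PMG+AL medium with 23 nL pinned compound. After 24 h at 30 °C and 99% humidity, viability was read by BacTiter-Glo luminescence.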
# Tb PYK inh = qHTS of Trypanosoma Brucei Inhibitors; 410,000 tested, 0.12% active; TbPYK enzyme, Kinase-Glo Plus ATP luminescence, 45 min; Potency, µM (titrated, usually from 76.8 µM), without a hit: top-dose activity, negative = inhibition, usual class: inhibitors; AID 624173, 2012; pyruvate kinase (Trypanosoma brucei), Q57TT1; further: potency means the concentration at half of the fitted maximal effect; on the % scale 0 is the no-effect control and ±100 the full control effect; nearly all actives have a fitted effect of over 50% in size
#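 Luminescent Kinase-Glo Plus end-point after 45 min room-temperature reaction of T. brucei pyruvate kinase started with 130 uM ADP (final). Buffer TEA 50 mM pH 7.2 with KCl, MgCl2, BSA, Tween-20; titration-based qHTS with fitted concentration-effect curves.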
# LmPK inh = qHTS Assay for Inhibitors of Leishmania Mexicana Pyruvate Kinase (LmPK). 290,000 tested, 0.37% active. purified LmPK, Kinase-Glo ATP luminescence, 1 h. Potency, µM (series often up to 57.5 µM), for inactives: at the top dose activity change, negative = inhibition, most hits filed as inhibitors. Q27686; further: potency means the concentration at half of the fitted maximal effect; on the % scale 0 is the no-effect control and ±100 the full control effect
#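 Screened at intermediate enzyme activity to detect both inhibitors and activators: LmPK at 0.1 nM, with a 0.5 nM enzyme column as activation reference. PEP 0.5 mM, ADP 0.1 mM; ATP detected by luminescence after 1 h.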
# Starred values were filed as active, the others as inactive; ? = inconclusive; nt = not tested or not shown. Unless noted, the call rests on the fitted dose curve; in most records, active means well fitted curve in the direction sought with a large enough effect; inconclusive means small, poorly fitted or top-dose-only effect, or another doubt; inactive means no such curve, though single readings can be large; an effect the other way counts as inactive or inconclusive.
SMILES,Giardia FBPA inh,Shiga inhibitor,CHX counter,RE007 growth inh,Tb PYK inh,LmPK inh
Cc1cc(NC(=O)c2cc(-c3ccc(C)c(C)c3)nc3ccccc23)no1,-3.2%,20.1*,2.6,27.1%,-3.9%,3.0%
CCCCc1ccc(NC(=O)CC(C)=O)cc1,5.7%,42.5,-0.5,9.3%,-4.3%,-8.7%
Cc1csc2nc(CNC(=O)c3ccco3)cn12,-0.8%,56.4*,35.1*,12.1%,-6.1%,2.6%
Cc1cc(Cl)ccc1OCC(=O)N1C(C)CCCC1C (centres undefined),7.4%,73.1*,20.4*,8.6%,-4.3%,-3.5%
C/C(=N\NC(=O)c1ccoc1C)c1ccc(Br)s1,nt,79.5*,57.2*,-13.5%,-7.1%,-14.8%
CCN(CC)c1ccc(-c2sc(Nc3ccccc3)n[n+]2-c2ccc(F)cc2)cc1,1.5%,25.9*,18.2*,-6.7%,-8.8%,-9.9%
Cc1cc(C(=O)N/N=C/c2ccco2)n[nH]1,1.0%,46.4,28.8*,-0.5%,-2.3%,-9.6%
CCC1CCC(NC(=O)Nc2cccc(OC)c2)CC1 (centres undefined),0.3%,64.4*,51.8*,2.5%,3.1%,4.4%
CC(C)C(=O)N1CCN(c2ccccc2NC(=O)c2ccc([N+](=O)[O-])o2)CC1,7.8%,49.7*,26.7*,-4.5%,-5.5%,2.7%
O=C(/C=C/c1cccs1)Nc1ccc(S(=O)(=O)Nc2ncccn2)cc1,1.3%,-7.7,0.8,-1.5%,-6.5%,-18.2%
Cc1noc(NS(=O)(=O)c2ccc(N/C=C/C(=O)c3ccc(F)cc3)cc2)c1C,18.4%,68.8*,32.7*,-6.5%,-1.0%,2.1%
O=C(NCCCc1ccccc1)c1cncc(Br)c1,13.2%,45.6,19.8*,9.6%,1.0%,0.2%
O=C(O)CSCC(=O)Nc1ccc(-c2nc3ccccc3s2)cc1,23.9%,53.7*,35.0*,-9.6%,?,-26.1%
COC(=O)CC(=O)CSc1nc2c(cc1C#N)CCCCC2,-0.1%,105.0*,46.3*,-6.2%,-11.4%,-18.7%
Cc1ccc(/C(=N/Nc2nc3ccccc3s2)C2=C(O)c3ccccc3C2=O)cc1,-5.5%,43.7*,18.7,-5.3%,6.4%,5.0%
O=[N+]([O-])C1C(c2ccccc2)=NOC1c1ccccc1O (centres undefined),10.9%,24.6*,23.8*,-7.6%,2.2%,-3.6%
Oc1ccc(Br)cc1-c1ccn[nH]1,-25.1%,42.4*,10.1,nt,-11.1%,2.0%
CCCCSCCCNC(=O)Nc1ccc(CC)cc1,8.1%,6.1,11.3*,2.5%,-1.8%,-6.9%
COc1ccccc1/C=C/c1nc2ccc(OC(C)=O)cc2c(=O)o1,6.2%,-10.1,-4.1,2.7%,-1.2%,4.7%
Cc1c(C(=O)Nc2cccc(-c3nc4ccccc4s3)c2)oc2ccc(F)cc12,nt,nt,nt,nt,-4.1%,nt
C/C=C(/CC[C@@H](C)[C@H]1CCC2C3=CC[C@H]4[C@H](C)[C@@H](O)CC[C@]4(C)C3CC[C@@]21C)C(C)C (some centres undefined),5.6%,6.6,-1.8,nt,0.0%,nt
O=C(Oc1nsnc1N1CCOCC1)N(c1ccccc1)c1ccccc1,5.1%,6.8,11.0,1.5%,3.5%,9.3%
Cc1cc(C)c2c(=O)cc(C(=O)Nc3ccccc3C(F)(F)F)oc2c1,nt,nt,nt,nt,11.0%,nt
O=c1c(-c2ccc(Br)cc2)[n+]([O-])c2ccccc2n1OCc1ccccn1,0.0%,22.8,0.4,6.4%,?,2.2%
Cc1ccccc1OCc1nc(C#N)c(N2CCCC2)o1,3.7%,37.3,4.0,-11.5%,1.7%,6.0%
Cc1nc(N/N=C\c2ccc3c(c2)OCO3)sc1C,2.7%,nt,28.8*,-8.5%,-13.2%,9.3%
Cc1ccc(C(=O)c2cc3c(cc2N)OCCO3)cc1,-11.9%,1.0,-3.3,-10.6%,-0.4%,2.7%
